Experiment [1] can be described thus: qHTS assay for small molecule agonists of the p53 signaling pathway (AID 651631; calls by dose curve; note: nearly all actives have a fitted effect of over 15% in size). In short, it runs like this:
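Agonist mode screen using a stably integrated beta-lactamase gene under p53 response elements in HCT-116 cells. Compound exposure lasts 16 h at 37 °C; fluorescence intensity is measured following 2 h FRET substrate loading.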

The nature of experiment [2]: qHTS assay for small molecule agonists of the p53 signaling pathway - cell viability (AID 651633; calls by dose curve;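 note: p53RE-bla HCT reporter cells with a stable beta-lactamase p53 reporter; series mostly up to about 83 µM; nearly all actives have a fitted effect of over 30% in size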). In short, it runs like this: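 p53RE-bla cells, seeded at 4,000 per well and rested 5 h at 37 C/5% CO2, received compounds in DMSO for 16 h at 37 C. CellTiter-Glo was then added, and luminescence was read after 30 min at room temperature to gauge cytotoxicity.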
The nature of experiment [3]: qHTS assay for small molecules that induce genotoxicity in human embryonic kidney cells expressing luciferase-tagged ATAD5 - cell viability (AID 651634; calls by dose curve; note: nearly all actives have a fitted effect of over 25% in size). In short, it runs like this:
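15.5 hr compound or vehicle exposure of HEK293T cells expressing luciferase-tagged ATAD5 at 37C; live-cell protease activity is read by fluorescence after 30 min of CellTiter-Fluor.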
In general terms: Quantitative high-throughput screening tests each substance at several concentrations.

A short description of experiment [4]: qHTS assay for small molecule disruptors of the mitochondrial membrane potential - cell viability (AID 720634; calls by dose curve;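 note: human HepG2 liver cancer cells; series mostly up to about 83 µM; nearly all actives have a fitted effect of over 20% in size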). In short, it runs like this: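 In this qHTS format, HepG2 cells plated overnight were pinned with compound, incubated 1 hr, and assayed for ATP luminescence with CellTiter-Glo after m-MPI dye addition.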
Experiment [5] in a line: qHTS assay to test for compound auto fluorescence at 590 nm (red) in HepG2 cells (AID 720674). In short, it runs like this: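 Compound auto-fluorescence is scored relative to Rose Bengal sodium, measured at 540/590 nm in live HepG2 cultures after 1 hr compound contact (37 C, 5% CO2).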
A short description of experiment [6]: qHTS assay to test for compound auto fluorescence at 535 nm (green) in HepG2 cells (AID 720675).
The nature of experiment [7]: qHTS assay to test for compound auto fluorescence at 460 nm (blue) in HEK293 cells (AID 720678). The procedure, abridged: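 HEK293, 2,000 cells/well, 10% dialyzed FBS; attach 4-5 hr 37C; pin compound or DMSO; o/n 37C/5% CO2; fluorescence 405/460 nm; triamterene-equivalent units.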
Experiment [8] can be described thus: qHTS assay to test for compound auto fluorescence at 590 nm (red) in HEK293 cells (AID 720679). In short, it runs like this:
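Intensity at 540nm excitation and 590nm emission is reported as Rose Bengal sodium-equivalent autofluorescence. Measurements followed overnight exposure (37C, 5% CO2) of HEK293 cells, 2,000 per well, to 23 nL compound.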

A short description of experiment [9]: qHTS assay to test for compound auto fluorescence at 535 nm (green) in HEK293 cells (AID 720680).
Experiment [10] is described as follows: qHTS assay to test for compound auto fluorescence at 460 nm (blue) in HEK293 cell free culture (AID 720681). In short, it runs like this: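 Test compounds were pinned into cell-free culture medium (DMEM with 10% FBS) and fluorescence was read directly at Ex/Em 405/460 nm. Signals were expressed as fluorescence equivalents of triamterene, with DMSO vehicle as control.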

Experiment [11] is described as follows: qHTS assay to test for compound auto fluorescence at 535 nm (green) in HEK293 cell free culture (AID 720682). In short, it runs like this: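 No cells present: wells hold DMEM supplemented with 10% FBS, into which compound or vehicle is pinned. Green emission is then recorded (485 nm excitation, 535 nm emission) and scaled to fluorescein.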
Experiment [12] in a line: qHTS assay to test for compound auto fluorescence at 590 nm (red) in HEK293 cell free culture (AID 720683). In short, it runs like this: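 Tox21 10K library compounds were pinned into cell-free DMEM with 10% FBS and fluorescence was read at excitation 540 nm. Activity is expressed as Rose Bengal sodium equivalency.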
Experiment [13] can be described thus: qHTS assay to test for compound auto fluorescence at 590 nm (red) in HepG2 cell free culture (AID 720684). The procedure, abridged:
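Ex 540 / Em 590 nm read of compound in cell-free MEM (10% FBS). Rose Bengal sodium reference.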

The nature of experiment [14]: qHTS assay to test for compound auto fluorescence at 460 nm (blue) in HepG2 cell free culture (AID 720685). In short, it runs like this: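 Cell-free plates of MEM plus 10% FBS received 23 nL compound or DMSO vehicle; blue-channel (405/460 nm) intensity scored against triamterene as reference fluorophore.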
Experiment [15] is described as follows: qHTS assay to test for compound auto fluorescence at 535 nm (green) in HepG2 cell free culture (AID 720686).
Experiment [16] can be described thus: qHTS assay to test for compound auto fluorescence at 460 nm (blue) in HepG2 cells (AID 720687). In short, it runs like this:
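Cells (2,000/well in MEM with 10% FBS) attached overnight at 37 C, then were exposed to compound or DMSO for 1 hr at 37 C, 5% CO2. Fluorescence read at Ex/Em 405/460 nm, expressed as triamterene-equivalent signal.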

The target of experiment [17] is Glucocorticoid receptor (Homo sapiens) (UniProt P04150). Kind of experiment: qHTS assay to identify small molecule agonists of the glucocorticoid receptor (GR) signaling pathway (AID 720691; active = well fitted activation curve with a large enough effect in the signal ratio in the repeat runs, not every such curve was filed as active; the % refers to the signal ratio). The procedure, abridged:
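Measures GR pathway activation through a GRE-beta-lactamase reporter stably integrated in HeLa cells, with 18 h compound treatment at 37 C and fluorescence detection using a FRET substrate.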

For experiment [18] the target is unchanged. Kind of experiment: qHTS assay to identify small molecule antagonists of the glucocorticoid receptor (GR) signaling pathway (AID 720692; active = well fitted inhibition curve with a large enough effect in the signal ratio in the repeat runs, not every such curve was filed as active; the % refers to the signal ratio). The procedure, abridged:
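Tox21 10K library screened in concentration-response for blockade of dexamethasone (5 nM final)-induced GRE-bla reporter activity in HeLa cells; 18 h treatment, fluorescence read.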

Experiment [19] in a line: qHTS assay for small molecules that induce genotoxicity in human embryonic kidney cells expressing luciferase-tagged ATAD5 (AID 651632). Note: nearly all actives have a fitted effect of over 15% in size. The procedure, abridged: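 Concentration-response screen for ATAD5 upregulation in HEK293T luciferase reporter cells; 16 hr treatment at 37C, then luminescence after 30 min with Amplite at room temperature.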
A short description of experiment [20]: qHTS assay for small molecule disruptors of the mitochondrial membrane potential (AID 720635). Note: potency is the fitted concentration of half-maximal effect. The procedure, abridged: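 HepG2 cells (2,000/well) attached overnight at 37C, then took compound for 1 hr at 37C, 5% CO2. Mito-MPS dye was added for 30 min; fluorescence was read at 490/535 nm (monomers) and 540/590 nm (aggregates).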

A number with no mark means an inactive call. Results filed as inconclusive are left out. Activity calls are given as the source filed them. Unless noted, calls come from the whole dose curve; as a rule, active = well fitted curve in the direction sought with a large enough effect in the repeat runs; inconclusive = weak or mixed curves; inactive = no such curve, though single readings can be large; an effect the other way counts as inactive or inconclusive.
% is set by controls: 0 for no effect and ±100 for the full control effect.

Sequence of Glucocorticoid receptor (Homo sapiens) (P04150 whole entry, looked up): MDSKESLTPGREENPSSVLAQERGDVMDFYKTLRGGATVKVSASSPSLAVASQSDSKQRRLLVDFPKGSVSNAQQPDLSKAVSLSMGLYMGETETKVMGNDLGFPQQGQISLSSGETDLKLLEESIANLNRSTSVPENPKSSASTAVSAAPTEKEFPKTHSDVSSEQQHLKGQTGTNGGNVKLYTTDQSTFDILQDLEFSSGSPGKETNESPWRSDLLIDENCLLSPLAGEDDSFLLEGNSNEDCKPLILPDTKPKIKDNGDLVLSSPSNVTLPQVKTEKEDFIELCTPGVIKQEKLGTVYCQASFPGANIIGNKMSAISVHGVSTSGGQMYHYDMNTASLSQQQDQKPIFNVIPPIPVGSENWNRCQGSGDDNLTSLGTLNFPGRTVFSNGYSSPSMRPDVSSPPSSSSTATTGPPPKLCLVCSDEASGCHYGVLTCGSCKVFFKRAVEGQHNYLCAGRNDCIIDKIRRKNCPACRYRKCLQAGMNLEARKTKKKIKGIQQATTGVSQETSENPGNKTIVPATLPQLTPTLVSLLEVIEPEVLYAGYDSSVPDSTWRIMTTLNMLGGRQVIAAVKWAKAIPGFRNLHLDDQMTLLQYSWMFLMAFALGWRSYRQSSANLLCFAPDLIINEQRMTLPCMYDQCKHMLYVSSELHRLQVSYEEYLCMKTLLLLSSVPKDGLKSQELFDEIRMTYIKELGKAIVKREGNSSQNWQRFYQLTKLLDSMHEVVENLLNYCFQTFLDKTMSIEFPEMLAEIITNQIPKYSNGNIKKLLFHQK

In the case of `CCCCCCC(O)CO` (stereo unspecified), the Potency entry in experiment [1] and in experiment [17] was “inactive” throughout. In addition, the outcome in [2], in experiment [3], in experiment [4], in experiment [5], in experiment [6] and in experiment [7] was inactive. For the same compound, the result in [8], in [9], in [10], in experiment [11], in experiment [12] and in experiment [13] was inactive. Besides, the compound was called inactive in experiment [14], in experiment [15], in [16] and in experiment [18].
As to `CC(C)(C)C(=O)CC(=O)C(C)(C)C`, the Potency result in experiment [1], in experiment [19] and in experiment [17] was “inactive” in each case. The outcome in experiment [3], in experiment [4], in experiment [5], in experiment [6], in [7] and in experiment [8] was inactive. Besides, the result in experiment [9], in [10], in experiment [11], in experiment [12], in experiment [13] and in [14] was inactive. In addition, the call in experiment [15], in experiment [16] and in [18] was inactive.
For `COc1cc2nc(N3CCN(C(=O)C4CCCO4)CC3)nc(N)c2cc1OC` (stereo unspecified), the Potency entry in experiment [1], in experiment [19] and in [17] was “inactive” each time. Besides, the compound was classed as inactive in experiment [3], in experiment [5], in experiment [6], in [7], in experiment [8] and in experiment [9]. The call in experiment [10], in experiment [11], in experiment [13], in experiment [14], in experiment [15] and in experiment [18] was inactive.
With `CC1(C)CC(N)CC(C)(C)N1`, the Potency entry in experiment [1] and in experiment [19] was “inactive” throughout. Also, the result in experiment [3], in experiment [4], in experiment [5], in [6], in experiment [8] and in [10] was inactive. Also, the compound was classed as inactive in [11], in experiment [12], in experiment [13], in [14], in [15] and in [16].
As for `Cc1ccc2ccccc2n1`, the Potency entry in [1], in experiment [20] and in experiment [17] was “inactive” throughout. Also, the outcome in [2], in [3], in [4], in [5], in experiment [6] and in experiment [7] was inactive. In addition, the compound was classed as inactive in experiment [8], in experiment [10], in experiment [11], in experiment [12], in experiment [13] and in experiment [14]. The compound was called inactive in experiment [15] and in experiment [16].
Turning to `Cc1ccccc1C#N`, the Potency result in experiment [1] and in experiment [19] was “inactive” throughout. For the same compound, the compound was classed as inactive in experiment [3], in experiment [4], in experiment [5], in experiment [6], in experiment [7] and in [8]. For the same compound, the compound was called inactive in experiment [9], in [10], in experiment [11], in experiment [12], in experiment [13] and in [14]. Moreover, in [15], the outcome was inactive.
Turning to `O=S(=O)(O)CC(O)CCl` (stereo unspecified), the Potency entry in [1] and in experiment [19] was “inactive” in each case. Moreover, the outcome in [3], in experiment [5], in experiment [6], in [7], in experiment [8] and in [10] was inactive. The outcome in [11], in experiment [12], in experiment [13], in experiment [14] and in experiment [15] was inactive.
With `CC(C)(C)C(=O)NCCCC(=O)O`, the Potency entry in experiment [1] and in [19] was “inactive” throughout. In addition, the compound was classed as inactive in experiment [3], in experiment [4], in [5], in experiment [7], in [8] and in experiment [9]. Besides, the outcome in experiment [10], in [11], in experiment [12], in [13], in experiment [14] and in experiment [15] was inactive.
Turning to `CC(C)c1cc(C(C)C)cc(C(C)C)c1`, the Potency entry in experiment [1], in experiment [19] and in experiment [20] was “inactive” throughout. Moreover, the call in [4], in experiment [5], in [6], in experiment [7], in experiment [8] and in [9] was inactive. Also, the result in experiment [10], in [11], in experiment [12], in experiment [13], in [14] and in [15] was inactive. Further, the result in experiment [16] and in [18] was inactive.
For `O=C(c1ccccc1)c1cccc(O)c1`, the Potency entry in experiment [1] was “inactive”. Moreover, the call in experiment [2], in experiment [3], in experiment [4], in experiment [5], in experiment [7] and in experiment [8] was inactive. The compound was called inactive in [9], in [10], in experiment [11], in [13], in [14] and in experiment [15]. In addition, the compound was called inactive in [16]. The Potency in experiment [20] is 27.7 µM (active).
For the compound `C/C(Cl)=C/CCl`, the Potency result in [1], in experiment [19] and in [20] was “inactive” in each case. The call in experiment [5], in experiment [6], in experiment [7], in experiment [8], in experiment [9] and in experiment [10] was inactive. Moreover, the compound was called inactive in [11], in experiment [12], in [13], in [14], in experiment [15] and in experiment [16].
For `C=CC(=O)OCC[N+](C)(C)C`, the Potency entry in experiment [1] and in experiment [19] was “inactive” in each case. Further, the call in experiment [3], in experiment [4], in experiment [5], in experiment [6], in experiment [7] and in [8] was inactive. Besides, the outcome in experiment [10], in [11], in [12], in experiment [13], in [14] and in experiment [15] was inactive.
Turning to `CNCCc1ccccn1`, the Potency entry in experiment [1], in experiment [19] and in experiment [17] was “inactive” in each case. Further, the result in experiment [3] and in experiment [18] was inactive. Moreover, the fluorescence, relative to Rose Bengal in experiment [5] was 0.136% [at 18.6 µM]. Besides, the results for the fluorescence, % of fluorescein control in [6] and in [15] were -0.0784% [at 18.6 µM] and -0.0162% [at 18.6 µM], respectively. Also, in experiment [7], the fluorescence, % of triamterene is 0.106% [at 18.6 µM]. For the same compound, the fluorescence, % of fluorescent control in [8] is 0.589% [at 18.6 µM]; in [10], 0.0128% [at 18.6 µM]; in [12], -0.0269% [at 18.6 µM]; in experiment [14] it was 0.0418% [at 18.6 µM]; in experiment [16] it was 0.114% [at 18.6 µM]. In [9], the fluorescence, % of fluorescein was -0.0419% [at 18.6 µM]. Besides, the activity change in [11] is -0.037% [at 18.6 µM]. Also, the fluorescence, % of Rose Bengal in experiment [13] is 0.0243% [at 18.6 µM].
For `C=COCCCCO`, the Potency entry in experiment [1], in [19] and in experiment [20] was “inactive” throughout. The result in [3], in experiment [5], in experiment [6], in experiment [7], in experiment [8] and in experiment [9] was inactive. For the same compound, the call in experiment [10], in [11], in [13], in [14] and in experiment [18] was inactive.
